Source: PubChem BioAssay (NCATS)
Inconclusive results are not listed. The source made the active and inactive calls. Unless noted, calls come from the whole dose curve; as a rule, active = well fitted curve in the direction sought with a large enough effect; inconclusive = small, poorly fitted or top-dose-only effect, or another doubt; inactive = no such curve, though single readings can be large; an effect the other way counts as inactive or inconclusive.

Key:
[1] = biological target: Rap guanine nucleotide exchange factor 3 (Homo sapiens) (UniProt O95398); experiment: Confirmatory qHTS for antagonist of cAMP-regulated guanine nucleotide exchange factor 3 (EPAC1) (AID 1645880); conditions: EPAC1 Rap1B-BODIPY-GDP exchange, fluorescence; activity, negative = inhibition: at 115 µM (top of the series); note: nearly all actives have a fitted effect of over 55% in size; note: potency is the fitted concentration of half-maximal effect;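 for activity, negative = inhibition: plate controls were DMSO only for no effect and full effect of the ATA control for full effect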
Method in brief: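 Released BODIPY-GDP fluoresces less than Rap1-bound BODIPY-GDP; the signal is followed at 480/540 nm at 5-min intervals over 30 min, after 5 min at room temperature. Reactions contain 100 nM EPAC1, 250 nM RAP1B-BODIPY-GDP and 50 uM GDP; results are normalized to ATA and DMSO.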

[2] = biological target: Rap guanine nucleotide exchange factor 3 (Homo sapiens) (UniProt O95398); experiment: Confirmatory qHTS for agonist of cAMP-regulated guanine nucleotide exchange factor 3 (EPAC1) (AID 1645881);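 note: EPAC1 catalysed release of BODIPY-GDP from Rap1B seen as fluorescence loss; 100% = effect of cAMP agonist control; nearly all actives have a fitted effect of over 75% in size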
[3] = biological target: Rap guanine nucleotide exchange factor 4 (Homo sapiens) (UniProt Q8WZA2); experiment: Confirmatory qHTS for antagonist of cAMP-regulated guanine nucleotide exchange factor 4 (EPAC2) (AID 1645885); note: % is set by controls: 0 for no effect and ±100 for the full control effect; nearly all actives have a fitted effect of over 25% in size
[4] = biological target: Rap guanine nucleotide exchange factor 3 (Homo sapiens) (UniProt O95398); experiment: Counterscreen qHTS for antagonist of cAMP-regulated guanine nucleotide exchange factor 3 (EPAC1) (AID 1645888); note: % of control where 0% means no effect
Method in brief: (§1)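 Rap1B-BODIPY-GDP 250 nM + GDP 50 uM; cpds 7-pt, final 9.74 nM–152 uM (activator mode) or from 7.32 nM upwards (inhibitor mode); RT; FI 480/540 nm at 5 and 30 min, then ± cAMP, reread.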

[5] = biological target: Rap guanine nucleotide exchange factor 3 (Homo sapiens) (UniProt O95398); experiment: Counterscreen qHTS for agonist of cAMP-regulated guanine nucleotide exchange factor 3 (EPAC1) (AID 1645889); note: % of control where 0% means no effect; nearly all actives have a fitted effect of over 40% in size
Method in brief: as §1

[6] = biological target: Lysosomal acid glucosylceramidase (Homo sapiens) (UniProt P04062); experiment: Glucocerebrosidase-p2 (AID 348; in the data active = potency below about 10 µM; note: potency is the fitted concentration of half-maximal effect); conditions: purified GBA, blue fluorogenic substrate, 40 min
Method in brief: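 Normal human glucocerebrosidase (0.2 nM) with blue fluorogenic substrate (80 uM final) in citrate/phosphate pH 5.9 with 10mM sodium taurocholate, 0.01% tween-20; 40 min RT, NaOH/glycine stop; fluorescence Ex 365/Em 440; AC50 from a titration from 0.6 nM upwards.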

[7] = AP1 Signaling Pathway (AID 357; active = well fitted curve in either direction with a large enough effect, not every such curve was filed as active;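 note: ME-180 reporter cells stimulated with EGF at its EC50 level; % is set by controls: 0 for no effect and ±100 for the full control effect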); conditions: ME-180 (cervical carcinoma) AP-1-bla reporter, EGF-induced, beta-lactamase ratio, 5 h; at 7.69 µM (top of the series) unless noted
Method in brief: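 First, ME-180 AP-1-bla cells were cultured overnight at 37 °C in low-serum Opti-MEM. Next, titrated compounds with EC50 EGF were incubated 5 hours. Finally, CCF4 was added for 2.5 hours and the 460/530 nm ratio recorded.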

[8] = biological target: Cytochrome P450 1A2 (Homo sapiens) (UniProt P05177); experiment: p450-cyp1a2 (AID 410; calls by dose curve; note: potency is the fitted concentration of half-maximal effect)
Method in brief: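 20nM CYP1A2, 100uM Luciferin-ME (=Km), 100mM KPO4; cpd 10 min RT; +NADPH regen, 60 min RT; stop/detect 20 min; luminescence. Normalized to furafylline 57 uM = full inhibition.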

[9] = NFAT Signaling Pathway (AID 444; active = well fitted curve in either direction with a large enough effect, not every such curve was filed as active;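 note: carbachol stimulus at about its EC50 of 1 µM final; % is set by controls: 0 for no effect and ±100 for the full control effect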); conditions: Jurkat NFAT-bla M1, carbachol, beta-lactamase ratio, 5 h; at 7.69 µM (top of the series) unless noted
Method in brief: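 Read-out: CCF4 FRET ratio (460 nm/530 nm) after 1 h RT dye loading, used for %activity and AC50 from titration series. Cells: Jurkat NFAT-β-lactamase/M1 line, treated with compound plus 1 uM carbachol for 5 h, 37 °C.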

[10] = Stat Signaling Pathway (AID 446; active = well fitted curve in either direction with a large enough effect, not every such curve was filed as active;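 note: ME-180 cervical cancer cells given 40 pM IL-6 alongside compound; SIE-controlled beta-lactamase reporter measured as 460/530 nm FRET emission ratio; % is set by controls: 0 for no effect and ±100 for the full control effect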)
Method in brief: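 FRET read-out (405 nm excitation, 460/530 nm emission) of a beta-lactamase reporter under a STAT-inducible element in ME-180 cervical carcinoma cells. Cells with compound receive 40 pM IL-6 for 5 h. Values are normalised to AC90 stimulation and AC90 JAK-inhibitor controls.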

[11] = biological target: Glucocorticoid receptor (Homo sapiens) (UniProt P04150); experiment: GR-GFP Redistribution (AID 450;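 active = compounds whose dose series gives a full or clear partial fitted curve of increased nuclear translocation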; note: potency is the fitted concentration of half-maximal effect); conditions: U2OS GR-GFP nuclear translocation, laser cytometry, 2 h
[12] = biological target: Glucocorticoid receptor (Homo sapiens) (UniProt P04150); experiment: GR-EFC Redistribution (AID 451; calls by dose curve; note: potency is the fitted concentration of half-maximal effect); conditions: CHO-K1 GR-EFC translocation, beta-gal luminescence, 2 h
Method in brief: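 Translocation of GR-ED fusion to nuclear EA restores b-gal, read by luminescence after 1 h room-temperature detection. Engineered CHO-K1 biosensor cells, 1,000/well, exposed 2 h at 37 C to titrations up to 46 uM final.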

[13] = biological target: 3',5'-cyclic-AMP phosphodiesterase 4B (Homo sapiens) (UniProt Q07343); experiment: qHTS Assay for Inhibitors of PDE-IV (AID 607; active = well fitted activation curve with a large enough effect in the main read-out, with a control signal flat, not every such curve was filed as active; note: % of control where 0% means no effect)
Method in brief: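 Cell-based read-out of cAMP via a modified cyclic nucleotide-gated channel and membrane potential dye (535/590 nm) in HEK293 cells expressing PDE4 endogenously. Compounds tested up to 22.9 uM final; 100 uM RO 20-1724 reference.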

[14] = biological target: Cytochrome P450 2C9 (Homo sapiens) (UniProt P11712); experiment: qHTS Assay for Inhibitors and Substrates of Cytochrome P450 2C9 (AID 883); note: potency is the fitted concentration of half-maximal effect; nearly all actives have a fitted effect of over 60% in size
Method in brief: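 Turnover of Luciferin-H (100uM, KM) by 10nM human CYP2C9 was measured over 60 min at 37C with NADPH regeneration; inhibitors and some substrates reduce luminescence. Data normalized to sulphaphenazole 57uM.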

[15] = biological target: Cytochrome P450 3A4 (Homo sapiens) (UniProt P08684); experiment: qHTS Assay for Inhibitors and Substrates of Cytochrome P450 3A4 (AID 884); note: potency is the fitted concentration of half-maximal effect; nearly all actives have a fitted effect of over 50% in size
Method in brief: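 Luminescent readout of luciferin produced by CYP3A4 (20 nM) dealkylation of Luciferin-PPXE, 25 uM (its KM). NADPH-driven reaction ran 60 min at RT after 10 min compound preincubation; data scaled to 57 uM ketoconazole as 100% inhibition.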

[16] = biological target: Cytochrome P450 3A4 (Homo sapiens) (UniProt P08684); experiment: qHTS Assay for Activators of Cytochrome P450 3A4 (AID 885); note: nearly all actives have a fitted effect of over 65% in size
Method in brief: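 Luminescent readout of luciferin formed from 25 uM Luciferin-PPXE (KM level) by 20 nM CYP3A4 in 200 mM KPO4, with 60 min NADPH-driven reaction at room temperature after 10 min compound exposure. Ketoconazole (57 uM) defined 100% inhibition.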

[17] = biological target: Cytochrome P450 2D6 (Homo sapiens) (UniProt P10635); experiment: qHTS Assay for Inhibitors and Substrates of Cytochrome P450 2D6 (AID 891); note: potency is the fitted concentration of half-maximal effect; nearly all actives have a fitted effect of over 60% in size
Method in brief: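 Luminescent read-out of luciferin formed by 5 nM human CYP2D6 demethylating 30 uM Luciferin-ME EGE (Km level) over 60 min at room temperature after NADPH regeneration addition. Data normalized to full inhibition by 1.43 uM quinidine.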

[18] = biological target: Cytochrome P450 2C19 (Homo sapiens) (UniProt P33261); experiment: qHTS Assay for Inhibitors and Substrates of Cytochrome P450 2C19 (AID 899); note: potency is the fitted concentration of half-maximal effect; nearly all actives have a fitted effect of over 60% in size
Method in brief: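 Reactions contain 5nM enzyme, 10uM Luciferin-H EGE (KM) and 50mM KPO4; compound preincubates 10 min at 37C, NADPH regeneration starts turnover for 60 min. Luminescence after detection reagent gives activity.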

[19] = biological target: Dual specificity protein kinase CLK4 (Homo sapiens) (UniProt Q9HAZ1); experiment: qHTS Assay for Inhibitors of CDC-like Kinase 4 (Kinase-Glo Assay) (AID 1770); note: potency is the fitted concentration of half-maximal effect; nearly all actives have a fitted effect of over 65% in size
Method in brief: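 25 nM Clk4 with 100 uM RS repeat peptide and 1 uM ATP (final) in Tris pH7.5, 10 mM MgCl2, 4.5 h at room temperature. Remaining ATP measured by Kinase-Glo luciferase luminescence.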

[20] = biological target: Dual specificity protein kinase CLK4 (Homo sapiens) (UniProt Q9HAZ1); experiment: qHTS Assay for Inhibitors of CDC-like Kinase 4 (ADP-FP Assay) (AID 1795); note: potency is the fitted concentration of half-maximal effect; nearly all actives have a fitted effect of over 60% in size
Method in brief: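 Recombinant Clk4 (6.25 nM) phosphorylated 100 uM RS repeat peptide with 1 uM ATP in 25 mM Tris pH 7.5, 10 mM MgCl2, 0.5 mM EGTA, 2.5 mM DTT, 0.01% Triton X-100 for 1 h. ADP was detected by Transcreener ADP2 competitive fluorescence polarization after 30 min at room temperature.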

[21] = biological target: Ubiquitin carboxyl-terminal hydrolase 1 (Homo sapiens) (UniProt O94782); experiment: Inhibitors of USP1/UAF1: Pilot qHTS (AID 504865);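 note: rhodamine fluorescence freed from ubiquitin-rhodamine substrate followed over time; top concentration of the series differs between compounds; % is set by controls: 0 for no effect and ±100 for the full control effect; nearly all actives have a fitted effect of over 35% in size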
Method in brief: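 USP1/UAF1 complex at 1 nM preincubated 15 min at room temperature with compound, then Ub-Rho substrate added at 150 nM final. Fluorescence (480/540 nm) read kinetically in 50 mM HEPES pH 7.8, 0.5 mM EDTA, 1 mM TCEP, 0.1 mg/ml BSA, 0.01% Tween-20.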

Sequence of Rap guanine nucleotide exchange factor 4 (Homo sapiens) (Q8WZA2 whole entry, looked up): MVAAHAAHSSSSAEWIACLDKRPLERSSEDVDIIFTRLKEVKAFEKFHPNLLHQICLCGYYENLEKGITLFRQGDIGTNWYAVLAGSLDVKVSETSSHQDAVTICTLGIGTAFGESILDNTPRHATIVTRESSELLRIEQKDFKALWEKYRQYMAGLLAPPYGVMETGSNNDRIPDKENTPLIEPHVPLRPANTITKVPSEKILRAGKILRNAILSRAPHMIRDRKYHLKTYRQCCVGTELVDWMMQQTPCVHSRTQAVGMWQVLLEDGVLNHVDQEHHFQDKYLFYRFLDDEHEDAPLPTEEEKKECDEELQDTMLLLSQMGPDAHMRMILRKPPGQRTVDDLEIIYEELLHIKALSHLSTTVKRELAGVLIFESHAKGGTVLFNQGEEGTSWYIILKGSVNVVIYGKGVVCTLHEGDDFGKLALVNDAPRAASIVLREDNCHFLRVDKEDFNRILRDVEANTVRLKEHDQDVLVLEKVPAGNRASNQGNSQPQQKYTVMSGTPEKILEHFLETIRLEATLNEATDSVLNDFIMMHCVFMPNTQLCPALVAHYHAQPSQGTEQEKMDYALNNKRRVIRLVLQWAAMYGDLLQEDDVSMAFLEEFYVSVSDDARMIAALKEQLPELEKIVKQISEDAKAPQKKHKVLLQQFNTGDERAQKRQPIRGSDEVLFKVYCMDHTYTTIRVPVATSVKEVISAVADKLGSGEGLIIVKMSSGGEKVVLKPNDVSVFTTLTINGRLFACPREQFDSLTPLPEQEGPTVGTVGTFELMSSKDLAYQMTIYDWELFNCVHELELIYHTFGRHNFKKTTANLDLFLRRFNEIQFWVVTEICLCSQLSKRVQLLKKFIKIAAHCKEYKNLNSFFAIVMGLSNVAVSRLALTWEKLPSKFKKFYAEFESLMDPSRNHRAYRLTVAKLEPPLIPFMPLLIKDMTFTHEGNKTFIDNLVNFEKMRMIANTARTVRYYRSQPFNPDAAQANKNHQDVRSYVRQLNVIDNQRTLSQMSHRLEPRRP
Sequence of Rap guanine nucleotide exchange factor 3 (Homo sapiens) (O95398 whole entry, looked up): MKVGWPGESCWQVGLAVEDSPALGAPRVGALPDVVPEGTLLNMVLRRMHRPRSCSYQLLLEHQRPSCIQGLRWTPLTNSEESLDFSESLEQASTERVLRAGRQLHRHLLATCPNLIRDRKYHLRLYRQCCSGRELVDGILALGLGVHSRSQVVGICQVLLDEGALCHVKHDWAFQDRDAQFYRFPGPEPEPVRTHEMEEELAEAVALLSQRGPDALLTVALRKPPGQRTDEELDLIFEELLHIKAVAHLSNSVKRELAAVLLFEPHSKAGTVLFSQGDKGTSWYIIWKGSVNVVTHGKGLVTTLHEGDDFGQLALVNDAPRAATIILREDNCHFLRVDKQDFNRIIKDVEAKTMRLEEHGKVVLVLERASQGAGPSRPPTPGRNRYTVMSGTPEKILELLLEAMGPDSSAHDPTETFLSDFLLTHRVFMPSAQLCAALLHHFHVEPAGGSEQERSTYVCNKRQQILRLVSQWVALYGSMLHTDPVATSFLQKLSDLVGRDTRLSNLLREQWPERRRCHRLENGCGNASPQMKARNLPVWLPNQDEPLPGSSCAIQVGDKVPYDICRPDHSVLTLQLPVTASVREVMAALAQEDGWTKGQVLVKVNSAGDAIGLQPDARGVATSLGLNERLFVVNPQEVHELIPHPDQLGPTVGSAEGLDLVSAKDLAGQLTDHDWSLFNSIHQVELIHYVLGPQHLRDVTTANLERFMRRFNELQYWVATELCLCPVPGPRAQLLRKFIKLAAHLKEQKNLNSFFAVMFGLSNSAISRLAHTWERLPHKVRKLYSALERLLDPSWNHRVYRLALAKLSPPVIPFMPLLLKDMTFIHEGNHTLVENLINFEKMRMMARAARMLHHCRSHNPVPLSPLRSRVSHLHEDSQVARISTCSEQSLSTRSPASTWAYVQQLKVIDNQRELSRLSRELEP
Sequence of Glucocorticoid receptor (Homo sapiens) (P04150 whole entry, looked up, the tested form may be a part): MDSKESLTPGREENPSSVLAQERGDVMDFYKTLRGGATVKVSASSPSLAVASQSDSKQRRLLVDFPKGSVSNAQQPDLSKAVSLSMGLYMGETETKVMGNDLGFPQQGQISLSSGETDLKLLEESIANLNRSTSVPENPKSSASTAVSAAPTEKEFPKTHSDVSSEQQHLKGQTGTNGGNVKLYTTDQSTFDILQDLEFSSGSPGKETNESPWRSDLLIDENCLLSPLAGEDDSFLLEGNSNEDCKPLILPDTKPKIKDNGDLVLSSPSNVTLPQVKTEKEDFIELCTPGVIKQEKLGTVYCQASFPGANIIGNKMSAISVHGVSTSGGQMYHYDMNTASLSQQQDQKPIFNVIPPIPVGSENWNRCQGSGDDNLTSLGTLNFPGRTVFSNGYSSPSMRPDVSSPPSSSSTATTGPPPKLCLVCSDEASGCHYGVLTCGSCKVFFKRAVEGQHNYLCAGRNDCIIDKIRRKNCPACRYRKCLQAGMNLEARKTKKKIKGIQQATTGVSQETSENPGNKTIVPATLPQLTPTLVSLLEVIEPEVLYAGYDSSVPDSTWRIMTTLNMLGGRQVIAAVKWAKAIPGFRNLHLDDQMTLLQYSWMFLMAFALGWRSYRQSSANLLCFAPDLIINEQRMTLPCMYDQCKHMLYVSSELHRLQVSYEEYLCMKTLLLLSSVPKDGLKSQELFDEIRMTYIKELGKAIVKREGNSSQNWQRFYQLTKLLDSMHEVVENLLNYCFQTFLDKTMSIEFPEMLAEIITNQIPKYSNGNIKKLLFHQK
Sequence of Cytochrome P450 3A4 (Homo sapiens) (P08684 whole entry, looked up): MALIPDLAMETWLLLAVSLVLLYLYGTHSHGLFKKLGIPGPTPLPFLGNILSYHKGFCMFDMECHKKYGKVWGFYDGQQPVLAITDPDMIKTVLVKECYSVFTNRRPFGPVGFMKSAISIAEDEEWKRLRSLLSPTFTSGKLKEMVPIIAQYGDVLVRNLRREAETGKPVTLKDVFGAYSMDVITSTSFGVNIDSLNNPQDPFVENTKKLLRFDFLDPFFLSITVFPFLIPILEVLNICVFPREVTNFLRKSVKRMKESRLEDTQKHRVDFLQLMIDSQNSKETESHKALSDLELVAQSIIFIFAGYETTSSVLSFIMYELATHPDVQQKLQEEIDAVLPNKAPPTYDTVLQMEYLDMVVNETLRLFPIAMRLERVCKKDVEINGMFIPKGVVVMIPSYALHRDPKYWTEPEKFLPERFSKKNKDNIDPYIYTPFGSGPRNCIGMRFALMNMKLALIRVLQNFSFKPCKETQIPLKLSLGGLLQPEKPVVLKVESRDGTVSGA
Sequence of Dual specificity protein kinase CLK4 (Homo sapiens) (Q9HAZ1 whole entry, looked up): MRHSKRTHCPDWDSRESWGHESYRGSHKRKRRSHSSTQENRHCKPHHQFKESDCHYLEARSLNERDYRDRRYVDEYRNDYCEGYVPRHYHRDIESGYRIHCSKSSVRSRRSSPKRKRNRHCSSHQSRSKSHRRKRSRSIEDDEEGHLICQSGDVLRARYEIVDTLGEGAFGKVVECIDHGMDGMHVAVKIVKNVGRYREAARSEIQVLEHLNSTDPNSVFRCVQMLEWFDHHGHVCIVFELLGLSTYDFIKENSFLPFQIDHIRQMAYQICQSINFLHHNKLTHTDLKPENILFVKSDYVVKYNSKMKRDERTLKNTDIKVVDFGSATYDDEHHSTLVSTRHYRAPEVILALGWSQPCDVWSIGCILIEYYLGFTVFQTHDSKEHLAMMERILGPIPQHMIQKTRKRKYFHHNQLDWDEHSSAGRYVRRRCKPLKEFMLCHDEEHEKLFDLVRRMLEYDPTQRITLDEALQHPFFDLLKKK
Sequence of Lysosomal acid glucosylceramidase (Homo sapiens) (P04062 whole entry, looked up): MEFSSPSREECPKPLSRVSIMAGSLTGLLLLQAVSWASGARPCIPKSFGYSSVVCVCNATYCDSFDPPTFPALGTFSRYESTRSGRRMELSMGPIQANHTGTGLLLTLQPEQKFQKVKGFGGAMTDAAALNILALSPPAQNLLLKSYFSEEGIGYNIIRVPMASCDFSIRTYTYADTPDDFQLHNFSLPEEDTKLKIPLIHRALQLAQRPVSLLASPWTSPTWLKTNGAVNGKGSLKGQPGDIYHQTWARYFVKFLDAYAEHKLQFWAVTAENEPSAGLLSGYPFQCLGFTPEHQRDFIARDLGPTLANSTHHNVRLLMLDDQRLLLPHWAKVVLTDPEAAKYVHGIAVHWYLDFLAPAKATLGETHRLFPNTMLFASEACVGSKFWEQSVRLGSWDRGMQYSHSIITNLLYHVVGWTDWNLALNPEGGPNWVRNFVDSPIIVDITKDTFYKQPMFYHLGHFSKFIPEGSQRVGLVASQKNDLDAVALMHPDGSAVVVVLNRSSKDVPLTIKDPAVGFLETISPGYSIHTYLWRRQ
Sequence of Cytochrome P450 2C9 (Homo sapiens) (P11712 whole entry, looked up): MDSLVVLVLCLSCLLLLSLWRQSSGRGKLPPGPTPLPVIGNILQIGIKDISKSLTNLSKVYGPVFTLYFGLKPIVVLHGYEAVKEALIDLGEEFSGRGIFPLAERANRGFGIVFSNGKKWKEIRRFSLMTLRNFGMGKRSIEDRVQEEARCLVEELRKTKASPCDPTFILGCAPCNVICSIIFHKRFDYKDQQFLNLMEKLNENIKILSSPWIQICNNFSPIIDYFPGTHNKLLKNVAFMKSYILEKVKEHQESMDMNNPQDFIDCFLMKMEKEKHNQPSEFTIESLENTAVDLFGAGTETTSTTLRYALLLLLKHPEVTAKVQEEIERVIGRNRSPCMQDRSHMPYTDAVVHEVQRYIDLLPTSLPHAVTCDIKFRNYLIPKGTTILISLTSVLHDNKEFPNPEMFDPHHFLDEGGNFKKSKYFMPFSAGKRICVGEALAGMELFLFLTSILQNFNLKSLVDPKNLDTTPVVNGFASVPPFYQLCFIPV

Cc1ccc2nc(SCC(=O)c3c(N)n(C4CC4)c(=O)[nH]c3=O)[nH]c2c1
inactive: Potency [1] | Potency [2] | Potency [3] | Potency [4] | Potency [5]

CCN(Cc1cc(=O)oc2cc(C)ccc12)c1ccccc1
inactive: Potency [1] | Potency [2] | Potency [4]

C=C(C)Cn1c(C)cc(C)c(S(=O)(=O)c2ccccc2C)c1=O
inactive: Potency [1] | Potency [2] | activity change, negative = inhibition [4] -6.66% [at 30.8 µM]

CC1CCCN(C2(O)C(=O)Nc3ccc(Br)cc32)C1 (centres undefined)
inactive: Potency [1] | Potency [2] | Potency [4]

Cc1cc(C)c2c(CN3CCCCC3C)cc(=O)oc2c1 (centres undefined)
inactive: Potency [1] | Potency [2] | activity change, negative = inhibition [4] -3.91% [at 30.8 µM]

COC(=O)[C@@H]1CC[C@@](C)(c2ccc(OC)cc2)C1(C)C
inactive: Potency [1] | Potency [2] | activity change, negative = inhibition [4] 8.1% [at 30.8 µM]

COc1ccc(NC(=O)CSc2ccccc2)cc1S(=O)(=O)N1CCCCC1
inactive: Potency [1] | Potency [2] | Potency [4]

CCOc1nc(-c2ccccc2Cl)nc2ccccc12
inactive: Potency [1] | Potency [2] | Potency [4]

COc1ccc(Nc2cccc3ccccc23)cc1
inactive: Potency [1] | Potency [2] | Potency [4]

CC(C)COc1ccc(C(=O)Nc2cc(-c3ccccc3)no2)cc1
inactive: Potency [1] | Potency [2] | Potency [3] | Potency [5]

COc1ccc(C2=CC3=C(Br)C(=O)C(C)(OC(=O)c4cccs4)C(=O)C3=CO2)cc1 (centres undefined)
inactive: Potency [2] | Potency [4]
active: Potency [1] 16.9 µM

COc1c(Cl)cc(Cl)cc1CNc1ccc(S(N)(=O)=O)cc1
inactive: Potency [1] | Potency [2] | Potency [4]

Cc1ccc(N2CC(NC(=O)C(=O)c3c[nH]c4ccccc34)CC2=O)cc1C (centres undefined)
inactive: Potency [1] | Potency [2] | Potency [4]

COc1ccc2c(c1)CCc1c(C(=O)N(C)c3ccccc3)noc1-2
inactive: Potency [1] | Potency [2] | Potency [4]

COc1ccc2[nH]cc(CCNc3ncncc3-c3ccccc3Cl)c2c1
active: Potency [8] 0.631 µM | Potency [14] 0.199 µM | Potency [15] 0.398 µM | Potency [17] 0.631 µM | Potency [18] 0.0631 µM | Potency [19] 12.6 µM | Potency [20] 12.6 µM
inactive: Potency [6] > 11.4 µM | activity change, negative = inhibition [7] -12.3% | activity change, negative = inhibition [9] -11.6% | outcome [10] | Potency [11] > 46 µM | Potency [12] > 46 µM | Potency [13] | outcome [16] | Potency [21] | Potency [1] | Potency [2] | Potency [3]
